Source: PubChem
A selection: hits, their analogues and other compounds. The true share with any hit is near 2%.
GC-A act = GC-A (human) enzyme activation. activation, % at 10 µM. AID 1671463. 370,000 compounds, 0.14% hits. HEK293 GC-A cells, cGMP TR-FRET, EC30 ANP; 0% at EC30 ANP, 100% saturating ANP. P16066; in the data active = activation above about 40%
NPR2 activator = GC-B (human) receptor activation | P20594 | HEK293-GC-B cells, CNP EC30, cGMP TR-FRET; 0% at EC30 CNP, 100% saturating CNP | activation, % at 10 µM | 370,000 compounds, 0.11% hits | AID 1920062;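 active = activation at 10 µM reaching about 35% in either raw or pattern-adjusted values, limit read from the data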
APOBEC3A inh = inhibitors of human APOBEC3A DNA deaminase | AID 493011 | recombinant A3A, FAM/TAMRA ssDNA deamination fluorescence | inhibition, % at 20 µM | 330,000 compounds, 0.41% hits;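 active = at least 40% inhibition at 20 µM here, with at most 30% in a related deaminase screen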
Target sequence (P31941 whole entry, looked up): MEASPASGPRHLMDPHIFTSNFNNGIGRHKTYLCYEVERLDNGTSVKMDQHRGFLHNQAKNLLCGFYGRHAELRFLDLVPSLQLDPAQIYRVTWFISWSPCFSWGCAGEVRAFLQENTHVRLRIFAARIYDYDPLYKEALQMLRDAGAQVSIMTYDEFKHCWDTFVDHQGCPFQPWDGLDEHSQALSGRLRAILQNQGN
PfGluPho inh = PfG6PD (Plasmodium falciparum) enzyme inhibition | PfGluPho enzyme, NADPH resazurin-diaphorase fluorescence | inhibition, % at 20 µM | 350,000 compounds, 0.78% hits | AID 504690;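 active = inhibition reaching at least a set limit at 20 µM in the primary screen, cut at about 59% in these data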
A3G deaminase = blocks human APOBEC3G single-stranded DNA deamination. Q9HC16. recombinant A3G, ssDNA deamination FAM/TAMRA fluorescence. inhibition, % at 20 µM. 330,000 compounds, 0.28% hits. AID 493012;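 active = inhibition of at least 40% at 20 µM, with no more than 30% in the related APOBEC3A deaminase screen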
Neddyl block = blocks human cullin neddylation. TR-FRET cullin neddylation, biochemical. inhibition, % at 25 µM. 360,000 compounds, 0.58% hits. AID 651699; in the data active = inhibition above about 36%
A3A conf = confirmation of human APOBEC3A DNA deaminase inhibitors; shares compounds with APOBEC3A inh; recombinant A3A, ssDNA deaminase UDG fluorescence assay; inhibition, % at 20 µM; 1,400 compounds, 63% hits; AID 493151;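 active = inhibition reaching a set limit, 80% of the first screen's cutoff, at 20 µM in any replicate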
UDG ctr A3A = inhibits UDG, flagging false APOBEC3A inhibitors; shares compounds with APOBEC3A inh; UDG counterscreen, FAM/TAMRA uracil oligo fluorescence; inhibition, % at 20 µM; 1,000 tested, under 10 active; call rule not given here
APOBEC3G confirm = APOBEC3G (human) deaminase inhibition, confirmed; recombinant A3G ssDNA deaminase, UDG/FAM-TAMRA fluorescence; shares compounds with A3G deaminase; 890 compounds, 72% hits; inhibition, % at 20 µM;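 active = inhibition reaching a set limit in any replicate at 20 µM, the limit being 80% of the first screen's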
UDG ctr A3G = E. coli UDG inhibition in APOBEC3G counter-screen; 710 tested, under 10 active; AID 504715; UDG counterscreen, FAM/TAMRA oligo fluorescence; inhibition, % at 20 µM; shares compounds with A3G deaminase;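 active = compounds giving 40% or more inhibition at 20 µM in any one of the three replicates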;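 also: inhibitors lower the FAM signal released by uracil excision and alkaline cleavage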
Target sequence (P12295 whole entry, looked up): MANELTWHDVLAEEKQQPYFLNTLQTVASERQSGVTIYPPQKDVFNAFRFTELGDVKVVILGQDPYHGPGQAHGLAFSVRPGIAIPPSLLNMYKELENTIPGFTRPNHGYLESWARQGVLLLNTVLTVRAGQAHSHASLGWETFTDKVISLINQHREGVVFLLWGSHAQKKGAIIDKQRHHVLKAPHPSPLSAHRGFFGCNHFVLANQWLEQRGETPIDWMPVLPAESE
Numbers stand for hits; i = inactive; nt = no result given; ! = repeats disagree.

SMILES | GC-A act | NPR2 activator | APOBEC3A inh | PfGluPho inh | A3G deaminase | Neddyl block | A3A conf | UDG ctr A3A | others
COc1ccc([C@@H]2C[C@H]3[C@@H](CN2)CON3C)cc1 | i | i | nt | nt | nt | nt | nt | nt
O=C(O)C1C(C(=O)O)C2(Cl)C(Cl)=C(Cl)C1(Cl)C2(Cl)Cl (stereo not drawn) | i | i | 43 | i | i | i | 15 | i
O=C(NC(CCC(O)CO)P(=O)(Oc1ccccc1)Oc1ccccc1)OCc1ccccc1 (stereo not drawn) | i | i | nt | nt | nt | nt | nt | nt
CNC(=O)OCc1n(C)cc[n+]1C | i | i | 40 | i | i | i | 82 | i
CNC(=O)OCCc1nccn1C | i | i | i | i | i | i | nt | nt
C[C@H]1CC[C@H]2NCCN[C@H]2C1 | i | i | 62 | i | i | i | i | i
CCOC(=O)c1c(N)n(CCCOC(=O)c2ccco2)c2nc3ccccc3nc12 | i | i | i | i | i | nt | nt | nt
CC(=O)c1c(C)n(CC2CCCO2)c2ccc(O)cc12 (stereo not drawn) | i | i | i | i | i | i | nt | nt
C[N+](C)(C)CCc1ccc(O)cc1 | i | i | 65 | i | i | i | 77 | i
O=C(NCCN1CCC2(CC1)C(=O)NCN2c1ccccc1)c1ccc2ccccc2c1 | i | i | nt | nt | nt | nt | nt | nt
N#CCC[C@@H]1CC[C@]2(CCCN(Cc3ccccn3)C2)O1 | i | i | nt | nt | nt | nt | nt | nt
CC1[C@H]2Cc3ccc(O)cc3[C@]1(C)CCN2C (stereo partly drawn) | i | i | nt | i | nt | i | nt | nt
CN1/C(=C\C=C\C2=[N+](C)c3ccc4ccccc4c3C2(C)C)C(C)(C)c2ccccc21 | nt | nt | i | nt | i | nt | nt | nt
CCOC(=O)C(O)(c1cn(C)c2ccccc12)C(F)(F)F (stereo not drawn) | i | i | i | i | i | i | nt | nt
O=C(O)c1cccc2nc3ccccc3nc12 | i | i | i | i | 72 | i | nt | nt | APOBEC3G confirm=24;UDG ctr A3G=i
CCCC[N+]12CCC(CC1)C(C(O)(c1ccccc1)c1ccccc1)C2 (stereo not drawn) | i | i | 41 | i | i | i | 64 | i
Cc1ccc(N2C(=O)NC(=O)/C(=C\c3cc(C)n(-c4cc(C(=O)O)cc(C(=O)O)c4)c3C)C2=O)cc1 | i | i | 54 | i | i | i | 28 | i
O=c1[nH]c(=O)n(-c2cccc3ccccc23)c(O)c1/C=N/N1CCCCCC1 | i | i | i | i | 68 | i | nt | nt | APOBEC3G confirm=i;UDG ctr A3G=i
COc1ccc(N/N=C/c2c(O)n(-c3ccc(C)c(C)c3)c(=O)[nH]c2=O)cc1 | i | i | i | i | 51 | i | nt | nt | APOBEC3G confirm=i;UDG ctr A3G=i
C=CCN(CC#CCO)Cc1ccc(OC)cc1OC | i | i | nt | nt | nt | nt | nt | nt
CCOC(=O)C(O)(c1ccc(N=c2ccccn2C)cc1)C(F)(F)F (stereo not drawn) | i | i | 44 | i | i | i | 32 | i
C[N+]12CCC(CC1)C(=C(c1ccccc1)c1ccccc1)C2 | i | i | 75 | i | i | i | 71 | i
COc1ccc(N/N=C/c2c(O)n(-c3cccc(C)c3)c(=O)[nH]c2=O)cc1 | i | i | i | i | 54 | i | nt | nt | APOBEC3G confirm=24;UDG ctr A3G=i
Cc1ccc(-n2c(O)c(/C=N/Nc3ccccc3)c(=O)[nH]c2=O)cc1C | i | i | i | i | i | nt | nt | nt
C[N+]1(C)CCc2cc3c(cc2[C@H]1[C@@H]1OC(=O)c2c1ccc1c2OCO1)OCO3 | i | i | 46! | i | i | i | 80 | i
SMILES | GC-A act | NPR2 activator | APOBEC3A inh | PfGluPho inh | A3G deaminase | Neddyl block | A3A conf | UDG ctr A3A | others
CC[N+](C)(CC)CCCOC(=O)C(O)(c1ccccc1)C1CCCCC1 (stereo not drawn) | i | i | 50 | i | i | i | 81 | i
COc1ccc(CN2CCNCC2)c(OC)c1OC | i | i | 57! | i | i | i | 62 | i
Cc1nn(CCC#N)c2c1P(=S)(N1CCCC1)OC(c1ccc(F)cc1)=N2 (stereo not drawn) | i | i | i | 65 | 67 | i | nt | nt | APOBEC3G confirm=67
CC(C)C[C@H]1N=C(c2ccccc2)c2ccccc2N(CC(=O)NC(C)(C)C)C1=O | i | i | nt | nt | nt | nt | nt | nt
O=[N+]([O-])c1cc([As](=O)(O)O)ccc1O | i | i | 83 | i | i | i | 51 | i
O=C(O)Cn1cc(/C=C2\C(=O)NC(=O)N(c3ccc(Cl)cc3)C2=O)c2ccccc21 | i | i | i | i | i | i | nt | nt
O=C1NC(=O)C(Sc2ccccc2[N+](=O)[O-])C(=O)N1 | i | i | i | i | 46 | i | nt | nt | APOBEC3G confirm=63;UDG ctr A3G=i
O=P(OCCCl)(OCCCl)OCCCl | i | i | nt | nt | nt | nt | nt | nt
COc1ccc(-n2c(/C=C/c3ccc(O)c(O)c3)nc3ccccc3c2=O)cc1 | i | i | i | i | i | i | nt | nt
CCOc1ccc(N=C2SCCCN2C)cc1 | i | i | 40 | i | i | i | 66 | i
COc1cccc(-c2ccc3c(c2)C2c4cnnn4-c4ccccc4C(=O)N2CC3)c1 (stereo not drawn) | i | i | nt | nt | nt | nt | nt | nt
CC(C)C(C(=O)NC(C)(C)C)N1C(=O)CN=C(c2ccccc2)c2ccccc21 (stereo not drawn) | i | i | nt | nt | nt | nt | nt | nt
CC[C@]12C=CCN3CCC4(c5cc(Br)c(OC)cc5N(C)C4[C@@](O)(C(=O)OC)[C@@H]1OC(C)=O)C32 (stereo partly drawn) | i | i | 62 | i | i | i | 70 | i
COC(=O)C1=C[C@H]([C@@H](C)[C@H](OC)c2ccccc2Br)[C@@H]2[C@H]1c1ccccc1N2C | i | i | nt | nt | nt | nt | nt | nt
C[N+]1(C)C2CCC1CC(OC(=O)c1c[nH]c3ccccc13)C2 (stereo not drawn) | i | i | 72 | i | i | i | 84 | i
COP(=O)(OC)C(C)NC(=O)OCc1ccccc1 (stereo not drawn) | i | i | nt | nt | nt | nt | nt | nt
COC(=O)c1ccccc1-n1c(C)nc2ccccc2c1=O | i | i | i | i | i | i | nt | nt
Cc1cccc(C(C)c2cnc[nH]2)c1C (stereo not drawn) | i | i | nt | nt | nt | nt | nt | nt
CN1c2ccc(Br)cc2[C@@H]2NCC[C@@H]2[C@@H]1CO | i | i | nt | nt | nt | nt | nt | nt
C[N+]1(C)C2CC[C@H]1CC(OC(=O)C(CO)c1ccccc1)C2 (stereo partly drawn) | i | i | i | i | i | i | nt | nt
C=CCN1C(=O)/C(=C/c2ccc(Br)s2)C(=O)NC1=S | i | i | 46 | i | i | i | i | nt
Brc1ccc2c(c1)-n1nncc1CNC2 | i | i | nt | nt | nt | nt | nt | nt
C[N+]1(C)[C@@H]2CC[C@H]1CC(OC(=O)[C@@H](CO)c1ccccc1)C2 (stereo partly drawn) | i | i | 67 | i | i | i | 87 | nt
